This is a sample that favours compounds with a hit; in the whole collection about 27% have one here.
Cav32 inh: Cav3.2 calcium influx blockers – cell-based, Fluo-4 calcium fluorescence, FDSS, MLSMR library, primary screen. Cav3.2-expressing cells; hits give low values. B-score at 10 µM. actives 4% (n = 100,000). AID 449739, 2010;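 active = single-dose well whose peak fluorescence ratio is a statistical outlier from its plate by either plate-standardised score or position-corrected B-score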
CYP2C19 act: human CYP2C19 activators, primary screen, biochemical, luminescence; Cytochrome P450 2C19 (Homo sapiens), P33261; recombinant CYP2C19, luciferin-H EGE luminescence; hits give high values; 0 = fully inhibited enzyme, 1 = untreated enzyme; activation factor at 5 µM; 96,000 tested, under 10 active; AID 1025, 2008;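 active = activation factor of at least 2 at 5 µM in the primary screen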
CYP2C19 inhib: blockers of cytochrome P450 2C19 activity – biochemical, luminescence, ADME assay, primary screen; P33261; CYP2C19 Supersomes, luciferin-H EGE luminescence, 30 min; inhibition, % at 5 µM; actives 21% (n = 96,000); AID 778, 2007;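 active = CYP2C19 inhibition above a set limit at 5 µM in the primary screen, cut at about 50% in these data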
CYP2C9 act: human CYP2C9 activators, primary screen, biochemical, luminescence | Cytochrome P450 2C9 (Homo sapiens), P11712 | recombinant CYP2C9, luciferin-H conversion; hits give high values; factor 1 = untreated enzyme, 0 = blocked | activation factor at 5 µM | actives 1.4% (n = 96,000) | AID 1024, 2008;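 active = activation factor of 2 or more for CYP2C9 at a 5 µM dose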
CYP2C9 inhib: blockers of cytochrome P450 2C9 activity – biochemical, luminescence, ADME assay, primary screen; P11712; CYP2C9 Supersomes, luciferin-H conversion; inhibition, % at 5 µM; actives 20% (n = 96,000);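 active = blocking of liver enzyme CYP2C9 beyond about 50% at 5 µM, limit read from the data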
Large screens that a line does not name were inactive.

CS(=O)c1ccccc1COC(=O)Nc1cccc(Cl)c1 (stereo not drawn)	none
N#Cc1c(N)nc(SC2CCCCC2=O)c(C#N)c1-c1ccco1 (stereo not drawn)	none (no result: CYP2C19 act, CYP2C19 inhib, CYP2C9 act, CYP2C9 inhib)
CCc1nc2ccccc2c(C(=O)OCc2nnc(-c3ccccc3)o2)c1C	CYP2C19 inhib 67.8, CYP2C9 inhib 60.8 (no result: Cav32 inh)
O=C1c2ccccc2C(=O)N1CCCn1c(=O)oc2ccccc21	none
Cc1cc(C)c(NC(=O)C2CCCN2C(=O)NC2CCCCC2)c(C)c1 (stereo not drawn)	none (no result: CYP2C19 act, CYP2C19 inhib, CYP2C9 act, CYP2C9 inhib)
FC(F)(F)c1nc(N2CCN(c3ccccc3)CC2)nc2c1CCCCC2	none
CCN1C(c2ccccc2)C(C)C(=O)C(C)C1c1ccccc1 (stereo not drawn)	CYP2C19 inhib 65, CYP2C9 inhib 88
O=C(OCC#CCSc1nnc(-c2ccccc2)o1)c1ccco1	CYP2C19 inhib 88, CYP2C9 inhib 58
CCOc1ccccc1NC(=O)CSc1nnnn1-c1ccccc1	none
CCOC(=O)C1CCCN(S(=O)(=O)c2cn(C)c(=O)n(C)c2=O)C1 (stereo not drawn)	CYP2C19 inhib 78
CN1CCN(C(=O)c2cc(-c3ccco3)on2)CC1	none
CCOCCCNC(=O)C1CCC(=O)N1CCc1ccccc1 (stereo not drawn)	none
COc1ccc(C(=O)Nc2ccc(S(=O)(=O)Nc3cc(C)nc(C)n3)cc2)c(OC)c1	none
NC(=O)c1cnn2c(C(F)(F)F)cc(-c3ccc(F)cc3)nc12	none
COCCN(CCOC)S(=O)(=O)c1ccc(C(=O)Nc2nc(C)c(C(C)=O)s2)cc1	none
O=C(CCC1CCCC1)N1CCN(C(=O)c2cccnc2)CC1	CYP2C19 inhib 69.6
O=C(CSc1ccc2c(c1)OCCO2)NC(=O)NC1CCCC1	CYP2C19 inhib 94.5, CYP2C9 inhib 71.8
COc1c(N2CCN(C(=S)NCc3ccccc3)C(C)C2)c(F)cc2c(=O)c(C(=O)O)cn(C3CC3)c12 (stereo not drawn)	Cav32 inh 2.8
CCCCn1c(SCC(=O)N2CCOCC2)nnc1-c1cccs1	CYP2C9 inhib 62.1
COC(=O)CSc1c(-c2ccccc2)c2cc(Cl)ccc2[nH]c1=O	none
O=C(Nc1nc(-c2ccc(S(=O)(=O)N3CCCC3)cc2)cs1)c1cccs1	CYP2C9 inhib 62
COCCN(Cc1cc2ccc(C)cc2n2nnnc12)Cc1nnnn1C(C)(C)C	none (no result: CYP2C19 act, CYP2C19 inhib, CYP2C9 act, CYP2C9 inhib)
CCNc1nc(NC(C)C)nc(N(C#N)CCOc2ccc(Cl)cc2Cl)n1	Cav32 inh -9.4, CYP2C19 inhib 77
Nc1nc(NC(=O)c2cccc(S(=O)(=O)N3CCCCCC3)c2)nc(-c2ccccc2)n1	none
NS(=O)(=O)c1ccc(NC(=O)CSc2nnc(-c3cnccn3)n2-c2ccccc2)cc1	none
COc1ccc(C2=NOC(CN3C(=O)c4ccccc4S3(=O)=O)C2)cc1 (stereo not drawn)	CYP2C19 inhib 76, CYP2C9 inhib 89
O=C(COC(=O)CCC1CCCC1)Nc1ccc(Cl)cn1	none
CC(NC(=O)COc1cccc(Br)c1)C(=O)O (stereo not drawn)	none (no result: Cav32 inh)
O=C(Nc1ccccc1)c1sc2cc(C(F)(F)F)cnc2c1-c1cccs1	CYP2C19 inhib 52, CYP2C9 inhib 74
O=C(CCc1nc(-c2ccccc2F)no1)NCCc1ccccc1Cl	Cav32 inh -7.8, CYP2C19 inhib 80, CYP2C9 inhib 56
CCNc1nc(NC(C)C)nc(Oc2ccc(/C=N/O)cc2)n1	CYP2C9 inhib 69
CCN(CC)S(=O)(=O)c1ccc2c(c1)nc(SCC(=O)NC1CC1)n2-c1ccccc1OC	CYP2C9 inhib 75
O=C(O)CCC(=O)Nc1ccc2c(c1)oc1ccccc12	none
COc1nc(Nc2ccc3c(c2)OCO3)nc(OC)n1	CYP2C9 inhib 67.9
O=C(CN1C(=O)C2C3C=CC(C3)C2C1=O)Nc1nc(SCc2ccc(Cl)cc2)n[nH]1 (stereo not drawn)	Cav32 inh -8.3, CYP2C19 inhib 60
COc1ccc(Cc2nnc(SCc3nc4ccccc4c(=O)[nH]3)n2C)cc1	CYP2C9 inhib 61.8
O=C(CCN1CCN(c2ccccc2F)CC1)Nc1ccccc1F	CYP2C19 inhib 54, CYP2C9 inhib 66
CC(C)NS(=O)(=O)c1ccc(OCC(=O)Nc2ccc3c(c2)OCO3)c(Cl)c1	none
Cc1ccc(-c2nc(CSCC(=O)NCCCN3CCOCC3)c(C)o2)cc1	none
COC(=O)CSc1[nH]c(=O)cc(C)c1C#N	none
CCC1(CC)NC(=O)NC1=O	none
C=CCn1c(SCn2nnc3ccccc3c2=O)nc2scc(-c3cccs3)c2c1=O	CYP2C9 inhib 72
Fc1ccc(NC(=S)N2CCCc3ccccc32)cc1	none
CCCCNC(=O)c1onc(CSc2cc(C)cc(C)c2)c1C(=O)O	CYP2C9 inhib 73.1
O=C1C=CC[C@H](/C=C/C[C@@H](O)C[C@H](O)CCc2ccccc2)O1	none (no result: CYP2C19 act, CYP2C19 inhib, CYP2C9 act, CYP2C9 inhib)
Cc1ccc(-c2cc(-c3ccccc3[N+](=O)[O-])[nH]n2)c(O)c1	CYP2C9 inhib 78 (no result: Cav32 inh)
CC(=O)c1ccccc1OCC(O)CN1CCN(C(c2ccccc2)c2ccccc2)CC1 (stereo not drawn)	Cav32 inh -7.09
CCN(CCCNC(=O)CC(C(=O)N1CCc2ccccc21)n1ccnc1)c1ccccc1 (stereo not drawn)	Cav32 inh -4.62, CYP2C19 inhib 93.7
O=C(OCn1nnc2ccccc2c1=O)c1cn(-c2ccccc2)nc1-c1cccnc1	none (no result: Cav32 inh)
CCC(C)(C)NC(=O)Cc1ccc(C)cc1	none
Cc1ccc(C)c(N2CCN(C(=O)CCCOc3cc(=O)n(C)c4ccccc34)CC2)c1	CYP2C19 inhib 94.3, CYP2C9 inhib 90.3
CCCOCCOC(=O)C1=C(C)NC(=O)NC1c1cc(Cl)c(O)c(OC)c1 (stereo not drawn)	none
Cc1ccc(-c2cc(C(=O)N/N=C\c3cnn(C)c3C)c3ccccc3n2)cc1C	CYP2C19 inhib 87.4, CYP2C9 inhib 98.8
N#Cc1ccccc1Cn1c(-c2cscn2)nc2ccccc21	CYP2C19 inhib 50.0
CCC(=O)N(CC)c1nc(-c2cc(OC)ccc2OC)cs1	none (no result: CYP2C19 act, CYP2C19 inhib, CYP2C9 act, CYP2C9 inhib)
O=C(CSc1nc2c(sc3ccccc32)c(=O)n1Cc1ccccc1)NCC1CCCO1 (stereo not drawn)	none
CCN(CC(=O)Nc1ccc2c(c1)OCCO2)C(=O)CC1CCCC1	none
COC(=O)[C@@H]1C[C@@]2(O)[C@H](O)[C@H](O)[C@H](O)C[C@H]2N1C/C=C/c1ccccc1	none (no result: CYP2C19 act, CYP2C19 inhib, CYP2C9 act, CYP2C9 inhib)
c1ccc(C2Nc3ccccc3-c3nc4ccccc4n32)cc1 (stereo not drawn)	CYP2C9 inhib 71.1
CC(C)OCCCNC(=O)CCSc1ccc(Cl)cc1	CYP2C19 inhib 63, CYP2C9 inhib 78
Cc1c(C(=O)N2CCN(c3ccccn3)CC2)sc2ncnc(N3CCOCC3)c12	CYP2C9 inhib 58
O=C(Nc1ccn(-c2ccccc2)n1)c1ccc(S(=O)(=O)N2CCCCCC2)cc1	Cav32 inh -1.9, CYP2C19 inhib 53
CC1CCCN(C(=O)C(Cc2ccccc2)n2cccc2)C1 (stereo not drawn)	CYP2C19 inhib 67
COC(C[C@@H]1O[C@H]1C(=O)COCc1ccccc1)OC	none (no result: CYP2C19 act, CYP2C19 inhib, CYP2C9 act, CYP2C9 inhib)
O=c1[nH][nH]c(-c2ccccc2)c1C=Nc1ccc(Cl)cc1	none
CCCc1nc2ccc(NC(=O)c3ccco3)cc2c(=O)n1Cc1ccccc1Cl	none (no result: CYP2C19 act, CYP2C19 inhib, CYP2C9 act, CYP2C9 inhib)
CCc1ccc2c(c1)cc(CN(C(=S)Nc1ccc(Cl)cc1)C1CC1)c1nnnn12	CYP2C9 inhib 78
CCOC(=O)/C=c1\sc2n(c1=O)CCN=2	none
Cc1nc(C(=O)N(C)C)nn1-c1cc(Cl)cc(Cl)c1	none
COc1ccc(-c2nc(C#N)c(NCCCN(C)C)o2)cc1OC	none
CCOC(=O)c1ccccc1NC(=O)CSc1nnc(COc2ccccc2)n1CC	Cav32 inh -5.7, CYP2C19 inhib 89
Cc1cc(C)c(NC(=O)C(C)Sc2nnc(-c3ccco3)n2-c2ccccc2)c(C)c1 (stereo not drawn)	CYP2C19 inhib 89.9, CYP2C9 inhib 65.7
COc1ccc(Nc2oc(COc3ccccc3F)nc2C#N)cc1	CYP2C19 inhib 54.2, CYP2C9 inhib 60.3
